In the library only some 19% were active in any assay of this set; here they are far more common.
Pf growth 48h: inhibits P. falciparum growth in the first generation, 48 h; actives 5.9% (n = 310,000); AID 504832; P. falciparum luciferase growth in erythrocytes, 48 h; Potency, µM (titrated, usually from 28.7 µM), usual class: inhibitors
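In quantitative HTS format, infected erythrocytes bearing luciferase-reporter parasites were treated for a single generation at 37 C. Luminescence after adding detection reagent served as the growth measure.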
Cycloheximide cs: counter-screen for Shiga toxin inhibitors: cycloheximide protein synthesis inhibition; max response, %; cell reporter, cycloheximide protein synthesis inhibition counterscreen; actives 12% (n = 300,000); in the data active = max response mostly above about 13%, no sharp cut-off; inactive = mostly below about 14%; note: read at 38.3 µM for the half of the compounds with a filed dose
SARS PLpro yeast: blocks SARS-CoV papain-like protease in a yeast assay | S. cerevisiae expressing SARS-CoV PLpro, growth rescue | Potency, µM (series often up to 32.9 µM), usual class: activators | actives 0.19% (n = 330,000) | AID 485353; calls by dose curve; note: nearly all actives have a fitted effect of over 55% in size
AMA1 RON2 block: disrupts binding of P. falciparum AMA1 to RON2. AID 720542. actives 0.2% (n = 360,000). AlphaScreen AMA1-biotinylated RON2 peptide binding. Potency, µM (highest dose often 58.2 µM), hits mostly inhibitors; note: nearly all actives have a fitted effect of over 45% in size
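AMA1 (3D7) with his tag at 25 nM final met compounds first, then biotinylated RON2 peptide at 25 nM; detection used donor plus acceptor beads, 10 µg/mL apiece, read by AlphaScreen after 30 min at room temperature.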
Shiga toxin inh: Shiga toxin inhibition; Vero cells, Shiga toxin protein synthesis inhibition reporter; inhibition, % at 38.7 µM; actives 9.2% (n = 290,000); in the data active = inhibition mostly above about 28%, no sharp cut-off; inactive = mostly below about 43%
Pf growth 96h: P. falciparum growth inhibition at 96 hours; P. falciparum luciferase reporter growth, 96 h; Potency, µM (titrated, usually from 28.7 µM), actives largely listed as inhibitors; actives 6.9% (n = 320,000); AID 504834
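Parasite growth measured via integrated firefly luciferase reporter in P. falciparum. Infected erythrocytes at 2% hematocrit, 0.05% parasitemia final were treated 96 hours at 37 C under 5% CO2, and luminescence was read.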
Numbers stand for hits; 0 = inactive; ? = inconclusive; - = not tested or not shown; + = active, no number; [ ] = dose if it differs, or a comment. Unless noted, calls come from the whole dose curve; as a rule, active = well fitted curve in the direction sought with a large enough effect; inconclusive = small, poorly fitted or top-dose-only effect, or another doubt; inactive = no such curve, though single readings can be large; an effect the other way counts as inactive or inconclusive.

SMILES	Pf growth 48h	Cycloheximide cs	SARS PLpro yeast	AMA1 RON2 block	Shiga toxin inh	Pf growth 96h
CC(Cc1cccs1)NC(=O)Nc1ccc(Cl)cc1 (stereo not drawn)	0	29	0	0	88	-
CC(=O)NCC(=O)NC1CC(C)(C)Cc2c1cnn2-c1ccccc1 (stereo not drawn)	0	0	0	0	0	0
O=C(Nc1ccn(CCOC(=O)c2ccccc2)c(=O)n1)c1ccccc1	-	-	-	0	-	-
O=c1oc2ccccc2n1CCCOc1ccccc1	0	33	0	0	95	12µM
CC[C@H](C)[C@H](NC(=O)CNC(=O)[C@H](CCCNC(=N)N)NC(=O)[C@H](CO)NC(=O)[C@H](C)NC(=O)[C@H](Cc1ccc(O)cc1)NC(=O)[C@H](Cc1c[nH]c2ccccc12)NC(=O)[C@H](C)NC(=O)[C@@H]1CCCN1C(=O)[C@H](CC(N)=O)NC(=O)[C@@H](NC(=O)[C@H](CC(=O)O)NC(=O)[C@@H]1CCCN1C(=O)[C@@H](NC(=O)[C@H](CCCNC(=N)N)NC(=O)[C@@H](NC(=O)[C@H](CCC(=O)O)NC(=O)[C@H](CCSC)NC(=O)[C@H](CO)NC(=O)[C@H](Cc1cnc[nH]1)NC(=O)[C@H](CCCNC(=N)N)NC(=O)[C@H](Cc1cnc[nH]1)NC(=O)[C@@H](NC(=O)[C@H](CCCNC(=N)N)NC(=O)[C@@H](N)CO)[C@@H](C)O)[C@@H](C)CC)[C@@H](C)O)[C@@H](C)CC)C(=O)N[C@@H](CCCNC(=N)N)C(=O)N1CCC[C@H]1C(=O)N[C@H](C(=O)NCC(=O)N[C@@H](CCCNC(=N)N)C(=O)N[C@@H](Cc1ccccc1)C(N)=O)C(C)C	-	0	-	-	0	-
COCCCNC(=O)/C(C#N)=C1\N=C(NC(=O)c2cccs2)c2ccccc21	0	18	0	0	0	0
COc1ccc2c(c1OC)CN(C)CCc1cc3c(cc1C(=O)C2)OCO3	?	0	0	0	0	0
CC(=O)N1CCc2cc(S(=O)(=O)NC(CC(C)C)C(=O)N3CCn4c3nc3ccccc34)ccc21 (stereo not drawn)	?	0	0	0	0	?
Cc1ccc(Nc2ccc(C(=O)NC3CCCCC3)cn2)cc1	?	0	0	0	0	?
Cc1ccc(-c2c[n+](CC(=O)Nc3nc(-c4ccc(F)cc4)cs3)c3n2CCC3)cc1	?	0	0	0	0	3.7µM
Cc1ccc([N+](=O)[O-])cc1N=C(c1ccc([N+](=O)[O-])cc1)N1CCOCC1	?	0	0	0	0	8.28µM
COC(=O)C(C)n1cnc2c(nnn2-c2ccc(C)cc2)c1=O (stereo not drawn)	0	13	0	0	19	0
COC(=O)c1sccc1N/N=C/c1ccc(OC)c(OC)c1OC	0	47	0	0	39	0
CCOC(=O)c1n[nH]n(-c2cc(Cl)cc(Cl)c2)c1=O	?	0	0	0	0	0
COc1cccc(-c2cc(C(=O)N3CCCc4ccccc43)no2)c1	?	28	0	0	46	?
S=c1[nH]ncn1/N=C/c1ccccn1	0	0	0	0	0	-
COc1cc([N+](=O)[O-])ccc1NC(=S)NNC(=O)CCC(=O)Nc1ccccc1Cl	0	33	0	0	28	0
Cc1ccc(C(=O)CC(=O)COc2ccc(Cl)cc2C)cc1	?	0	?	0	0	0
NC(=O)c1ccc[n+](CC(=O)c2ccc(F)cc2)c1	0	0	0	0	0	0
CCCCC1CCC(c2nc(-c3ccccn3)no2)CC1 (stereo not drawn)	0	56.5	0	0	177.9	?
COc1ccccc1OCCCn1c(=O)oc2ccccc21	0	24	0	0	43	0
CNC(=O)/C=C/c1cccc(C(F)(F)F)c1	0	0	0	0	0	0
COCCNC(=S)N/N=C(\C)c1cccc([N+](=O)[O-])c1	0	0	0	0	0	0
S=C(c1ccc(-c2cc(Cl)ccc2Cl)o1)N1CCOCC1	?	0	0	?	0	0
CCN(CC)C(=O)CSc1ncnc2c1nnn2-c1ccc(F)cc1	0	0	0	0	0	0
SMILES	Pf growth 48h	Cycloheximide cs	SARS PLpro yeast	AMA1 RON2 block	Shiga toxin inh	Pf growth 96h
CCOc1cc(/C=N\NC(=O)CN2CCOCC2)ccc1OCc1ccc(F)cc1	9.28µM	0	0	0	0	11.7µM
CC1CC(C)CN(CCCNS(=O)(=O)c2ccc3c(c2)oc(=O)n3C)C1 (stereo not drawn)	0	0	0	0	0	10µM
CCC[N+]1(CC#CC(O)(c2ccccc2)C2CCCCC2)CCCCC1 (stereo not drawn)	1.7µM	0	0	0	0	0
O=C(CSC1=NNC(c2ccccn2)S1)Nc1ccccc1 (stereo not drawn)	?	21.8	?	0	0	?
O=C(O)C1CCCCC1C(=O)NCCc1ccc(Cl)cc1 (stereo not drawn)	0	0	0	0	0	-
COc1cccc(NC(=O)c2ccc(N3C(=O)C4CCC(C)CC4C3=O)cc2)c1 (stereo not drawn)	-	-	-	0	-	-
Cn1cccc1CC(=O)N/N=C/c1ccc(Cl)cc1	0	16.3	0	0	26.2	0
O/N=C/c1cn(-c2ccc(Cl)cc2)nn1	0	37	0	0	0	0
CCc1ccc(/C=N/n2c(C3CCCCC3)n[nH]c2=S)cc1	?	0	0	0	0	?
O=C(NCC(O)CN1CCOCC1)c1ccc([N+](=O)[O-])cc1 (stereo not drawn)	0	0	0	0	0	0
O=C(NNC(=S)NC(=O)c1ccc(F)cc1)c1ccncc1	-	-	0	0	-	-
COc1cc(C(=O)O[C@H]2C/C(C)=C/CC[C@@]3(C)O[C@@H]3[C@H](O)[C@@H]2C(C)C)cc(OC)c1OC	?	0	0	0	0	?
Cc1ccc(S(=O)(=O)NC(=O)C2(C)CCN2C(=O)c2ccccc2CCc2ccccc2)nc1 (stereo not drawn)	-	-	-	0	-	-
O=C(COC(=O)C1CC1)Nc1ccc(OC(F)F)cc1	-	26	0	0	24	0
CCCCN1CCN=C1N(C)C	?	-	0	0	-	?
O=C(O)c1ccc(-c2ccccc2C(F)(F)F)s1	-	0	-	-	0	-
COC(=O)c1ccc(CSc2nc3ccccc3c(=O)n2-c2ccccc2)o1	0	0	0	0	0	-
COC(=O)c1ccc(CSc2ncnc3c2nnn3-c2ccc(F)cc2)o1	1µM	0	0	0	0	0
N/C(=N\OC(=O)Cc1ccccc1[N+](=O)[O-])c1cccnc1	0	0	0	0	0	0
S=C(NCCc1ccccc1)Nc1ccc(Br)cc1	0	52.8	0	0	0	0
Cc1cc(C)nc(SCc2ccc(C(=O)N/N=C3\CCCC(=O)C3)cc2)n1	?	0	0	0	0	?
S=C(NCCOCCOCCNC(=S)Nc1ccccc1)Nc1ccccc1	6.57µM	0	0	0	0	0
CN(C)S(=O)(=O)c1cc(NC(=O)COC(=O)c2ccc3c(c2)OCO3)ccc1Cl	?	0	0	0	0	?
COC(=O)n1c(=O)oc2cc(S(=O)(=O)N3CCCCC3)ccc21	0	0	0	0	0	0
COCCCNC(=S)N(Cc1ccccc1)Cc1ccccc1	?	0	0	0	0	0
SMILES	Pf growth 48h	Cycloheximide cs	SARS PLpro yeast	AMA1 RON2 block	Shiga toxin inh	Pf growth 96h
Cc1cc2oc(=O)cc(-c3ccccc3)c2c(C)c1-c1sccc1C=O	-	0	-	-	0	-
COc1ccccc1N1CCN(S(C)(=O)=O)CC1	-	0	0	0	0	0
CSCC[C@H](NC(=O)c1ccc(Cl)c(S(=O)(=O)N2CCCC2)c1)c1nc2ccccc2[nH]1	11.7µM	0	0	0	0	10.4µM
Cc1coc2c1C(=O)C(=O)c1c-2ccc2c1CCCC2(C)C	?	23.7	0	?	38.9	?
Cn1cc(C=C2C(=O)Nc3cccnc32)c2ccccc21	-	30	-	-	32	-
CCCC(=O)N1CCCC1(C)C(=O)Nc1ccc2nc(C)ccc2c1 (stereo not drawn)	-	-	-	0	-	-

Screening data from PubChem BioAssay.
